# Source: PubChem BioAssay
# A number with no mark means an inactive call.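 The calls were made as follows: active = viability loss from added drug above about 55%, and viability with drug at most 40%, in both replicates (limit read from the data, passing the limit was not always enough); inconclusive = both conditions met in only one replicate; inactive = neither replicate meets both conditions.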
# Assay: reversal of MRP1-mediated doxorubicin resistance, pilot screen, H69AR cells, doxorubicin co-treatment (AID 601)
# Details: H69AR cells + 2 uM doxorubicin, CellTiter-Glo, 72 h; at 10 µM; hits give high values
row,Compound,differential viability (reversal)
1,COC(=O)[C@H](C)NC(=O)Nc1cccc(C(F)(F)F)c1,-5.75%
2,Cc1cc2c(c(=O)n1C)C(Cc1ccccc1)C(C#N)=C(N)O2 (stereo not given),9.48%
3,Cn1c(-c2ccc(F)cc2)cnc1SCC(=O)Nc1ccccc1N1CCOCC1,12.9%
4,CCCNC(=O)NC1C(NC(=O)NCCC)N(C)C(=O)N1C (stereo not given),14.2%
5,C=CCN(CC=C)C(=O)Nc1cc(Cl)ccc1OC,0%
6,COc1cccc(NC(=O)C2CCCN2C(=O)Nc2cccc(F)c2)c1 (stereo not given),8.87%
7,Nc1nc(-c2ccc(Br)s2)c(Br)s1,9.83%
8,COc1ccc(CCNC(=O)CCN2C(=O)C3CC=CCC3C2=O)cc1OC (stereo not given),12%
9,CC[C@H](C)C(=O)O[C@H]1C[C@@H](C)C=C2C=C[C@H](C)[C@H](CC[C@@H]3C[C@@H](O)CC(=O)O3)[C@H]21,-6.58%
10,COc1cccc(-c2cc(C(=O)Nc3c(C)nn(Cc4ccccc4)c3C)no2)c1,8.66%
11,CCn1c(SCC(=O)NC)nnc1C(C)C,8.98%
12,Cn1c(=O)c2c(nc(NCCCO)n2Cc2cccc(Br)c2)n(C)c1=O,0.26%
13,COc1cc(NC(=O)CSCc2cnn(-c3ccccc3)c2-n2cccc2)cc(OC)c1,5.25%
14,COc1ccc(-n2ncc3c(NCc4ccc5c(c4)OCO5)ncnc32)cc1,-11%
15,CCN(CC(=O)Nc1ccc2c(c1)CCC2)Cc1nc2ccccc2c(=O)[nH]1,-13.7%
16,COc1ccccc1OCCOCCn1cnc2ccccc2c1=O,-3.44%
17,Cc1cn2c(-c3ccncc3)nnc2s1,7.13%
18,c1ccc2c(SCc3cn4cccnc4n3)ncnc2c1,10.4%
19,Cc1cnc(NC(=O)CSc2nnc(-c3ccccc3)n2Cc2ccccc2)s1,4.35%
20,C=CCN1C(=O)CS/C1=C(\C#N)S(=O)(=O)c1ccc(C)cc1,-2.67%
21,Cc1cc(C)n2nc(SCC(=O)N(C)Cc3ccccc3)nc2n1,-20.2%
22,COc1ccc2nc(S(=O)Cc3ncc(C)c(OC)c3C)[nH]c2c1 (stereo not given),-13.3%
23,O=C(O)c1cccc(COCC(F)(F)C(F)F)c1,6.01%
24,Cc1ccc(S(=O)(=O)N2CCN(C(=O)N3CCOCC3)C2C)cc1 (stereo not given),-4.24%
25,CCOc1ccc(NC(=O)CC2NCCNC2=O)cc1 (stereo not given),2.51%
